# Test results published in PubChem BioAssay.
# Some of the results follow. Activity calls are given as the source filed them.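 The calls were made as follows, unless noted: active = mean inhibition above about 50% in the one-dose retest (limit read from the data); inactive = the rest.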
# Assays:
# [1] = PMA/ionomycin-induced NF-kB reporter inhibitors, Jurkat retest, confirmation, T-cell NF-kB inhibitor project, cell-based, luminescence, single concentration (AID 435020;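 active = inhibition reaching about 45% at 4 µM in either replicate, limit read from the data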;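 also: plate controls were PMA/ionomycin stimulated DMSO wells for no effect and unstimulated DMSO wells for full effect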); settings: Jurkat NF-kB luciferase, 16 h, at 4 µM, stronger effect = higher value
# [2] = cytotoxicity in PPC-1 cells, confirmation, cytotoxicity control for TRAIL apoptosis potentiator project, cell-based, ATP content luminescence (AID 1447;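 active = reconfirmed compounds whose average cytotoxicity reaches 50% or more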;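 also: 0% = DMSO-treated cells and 100% = wells holding medium but no cells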); settings: PPC-1 viability, ATPlite luminescence, overnight; at 5 µM; stronger effect = higher value
# [3] = Peg3 promoter reporter inhibitors, retest, confirmation, cell-based, HeLa, luciferase reporter, single concentration (AID 602417;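 active = at 20 µM dose, 40% or more inhibition averaged across four replicates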); settings: HeLa PEG-Prom luciferase reporter, luminescence, overnight; at 20 µM; stronger effect = higher value
# [4] = target: COP9 signalosome complex subunit 5 (Homo sapiens) (UniProt Q92905); test: Csn5 deneddylation inhibitors, confirmation, biochemical, fluorescence polarization, single concentration, SCF-Nedd8OG substrate (AID 720654; in the data active = inhibition above about 50%;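 also: 0% = DMSO with enzyme and 100% = no enzyme wells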); settings: Csn5 deneddylation of SCF-Nedd8OG, 90 min, at 16.6 µM, stronger effect = higher value
# [5] = target: 72 kDa type IV collagenase (Homo sapiens) (UniProt P08253); test: MMP-2 protease inhibition counter-screen, confirmation, counter-screen for CSN deneddylation inhibitor project, biochemical, fluorescence, single concentration (AID 720655;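 active = corrected plate-normalized z-score of 5 or more, or -5 or less, or inhibition of 15% or more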;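 also: plate controls were DMSO wells with enzyme for no effect and buffer wells lacking MMP-2 for full effect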); settings: recombinant MMP-2, FRET substrate fluorescence, 60 min; at 16.6 µM
# [6] = target: Prothrombin (Bos taurus) (UniProt P00735); test: bovine thrombin inhibition counter-screen, confirmation, counter-screen for CSN deneddylation inhibitor project, biochemical, fluorescence polarization, single concentration (AID 720656;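 active = inhibition at or above a set limit, with a fluorescence interference ratio between 0.5 and a set maximum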); settings: bovine thrombin cleavage of Ub4-pepOG, at 16.6 µM, stronger effect = higher value
# [7] = target: PEG-3 (UniProt Q6IN02); test: Peg3 promoter luciferase inhibitors, potency, dose response, cell-based, HeLa, CREF/GAPDH counter-screen panel (AID 624167); settings: CREF/GAPDH counter-screens; HeLa PEG-Prom luciferase reporter, overnight, run 1, dose range 1, at 100 µM (top of the series) unless noted
# [8] = target: PEG-3 (UniProt Q6IN02); test: as above; settings: CREF/GAPDH counter-screens; HeLa PEG-Prom luciferase reporter, overnight, run 2, dose range 1, at 100 µM (top of the series) unless noted
# [9] = test system: Rat fibroblasts (CREF); test: as above; settings: CREF/GAPDH counter-screens; run 1, dose range 1, at 100 µM (top of the series)
# [10] = test system: Rat fibroblasts (CREF); test: as above; settings: CREF/GAPDH counter-screens; run 2, dose range 1, at 100 µM (top of the series)
# [11] = target: Sentrin-specific protease 8 (Homo sapiens) (UniProt Q96LD8); test: SENP8 protease inhibitors, retest, confirmation, biochemical, luminescence, single concentration (AID 488912;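 active = mean inhibition across replicates above about 50%, limit read from the data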); settings: Recombinant SENP8, Z-RLRGG-aminoluciferin luminescence, 60 min; at 12.5 µM; stronger effect = higher value
# [12] = target: Sentrin-specific protease 6 (Homo sapiens) (UniProt Q9GZR1); test: SENP6 protease inhibitors, confirmation, biochemical, luminescence, single concentration (AID 488915); settings: recombinant SENP6, Z-RLRGG-aminoluciferin luminescence; at 12.5 µM; stronger effect = higher value
# [13] = target: Sentrin-specific protease 7 (Homo sapiens) (UniProt Q9BQF6); test: SENP7 protease inhibitors, retest, confirmation, biochemical, luminescence, single concentration (AID 488917); settings: recombinant SENP7, Z-RLRGG-aminoluciferin luminescence, 40 min; at 12.5 µM; stronger effect = higher value
# [14] = target: Caspase-3 (Homo sapiens) (UniProt P42574); test: caspase-3 protease inhibitors, confirmation, selectivity assay for SENP inhibitor project, biochemical, single concentration (AID 488918;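 active = mean inhibition above about 50%, limit read from the data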;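 also: plate controls were enzyme with DMSO for no effect and wells without caspase-3 for full effect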); settings: purified caspase-3, Z-DEVD-aminoluciferin luminescence, 60 min; at 12.5 µM; stronger effect = higher value
# [15] = luciferase luminescence interference by compounds, confirmation, artefact control for SENP inhibitor project, biochemical, single concentration, SENP8 reaction pre-completed (AID 488919;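 active = mean inhibition above about 50% when retested at one dose, limit read from the data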;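 also: plate controls were DMSO wells with completed reaction for no effect and substrate without enzyme for full effect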); settings: Pre-incubated SENP8/Z-RLRGG-aminoluciferin, at 12.5 µM, stronger effect = higher value
# [16] = target: Tumor necrosis factor receptor superfamily member 10B (Homo sapiens) (UniProt O14763); test: caspase-8 TRAIL sensitization, hit retest, confirmation, cell-based, NB7+caspase-8, with/without TRAIL, luminescence panel (AID 651596; in the data active = activity above about 50%); settings: NB7 neuroblastoma + caspase-8, TRAIL sensitization, luminescence viability, with TRAIL, mean of runs, at 10 µM, stronger effect = higher value
# [17] = as above; settings: NB7 neuroblastoma + caspase-8, without TRAIL, luminescence viability, without TRAIL, mean of runs, at 10 µM
# [18] = target: Protein Mdm4 (Homo sapiens) + E3 ubiquitin-protein ligase Mdm2 (Homo sapiens) (UniProt O15151+Q00987); test: retested Mdm2-MdmX interaction blockers, confirmation, cell-based, luminescence, single concentration, set 2 (AID 504601;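 active = mean inhibition of the luminescence signal across two replicates at or above 26 percent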); settings: SaOS-2 split-luciferase Mdm2/MdmX complementation, at 8 µM, stronger effect = higher value
# [19] = inhibitors of PAF-induced NF-kB signaling, retest, confirmation, cell-based, GFP fluorescence, single concentration (AID 602472; in the data active = inhibition above about 40%;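 also: stimulus PAF is a Pseudomonas aeruginosa filtrate and not platelet activating factor; plate controls were DMSO wells with stimulus for no effect and unstimulated DMSO wells for full effect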); settings: KKLEB CF airway cells, overnight, at 5 µM, stronger effect = higher value
# [20] = HIF-2a reporter inhibitor retest, confirmation, luminescence, 786-0 RCC cells (AID 651580;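 active = mean inhibition across four replicates of at least 40 percent at the single tested concentration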); settings: HIF-2a luciferase reporter luminescence, overnight, at 18.8 µM, stronger effect = higher value
# [21] = HIF-1a luciferase reporter signal reduction – MiaPaCa-2 cells, single concentration, counter-screen for HIF-2a inhibitor project, confirmation (AID 651589;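 active = mean inhibition of the reporter signal across four replicates at the single tested dose of 50% or more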); settings: MiaPaCa-2 HIF-1a luciferase reporter, desferoxamine, overnight; at 18.8 µM; stronger effect = higher value
# [22] = inhibition of Brca1/Bard1 split-luciferase complementation, confirmation, counter-screen for Mdm2/MdmX interaction inhibitor project, luminescence, single concentration (AID 504668; call rule not given here); settings: Brca1/Bard1 bimolecular luciferase complementation counterscreen, at 8 µM, stronger effect = higher value
# Chain of Sentrin-specific protease 6 (Homo sapiens) (Q9GZR1 628-1112 limits assumed): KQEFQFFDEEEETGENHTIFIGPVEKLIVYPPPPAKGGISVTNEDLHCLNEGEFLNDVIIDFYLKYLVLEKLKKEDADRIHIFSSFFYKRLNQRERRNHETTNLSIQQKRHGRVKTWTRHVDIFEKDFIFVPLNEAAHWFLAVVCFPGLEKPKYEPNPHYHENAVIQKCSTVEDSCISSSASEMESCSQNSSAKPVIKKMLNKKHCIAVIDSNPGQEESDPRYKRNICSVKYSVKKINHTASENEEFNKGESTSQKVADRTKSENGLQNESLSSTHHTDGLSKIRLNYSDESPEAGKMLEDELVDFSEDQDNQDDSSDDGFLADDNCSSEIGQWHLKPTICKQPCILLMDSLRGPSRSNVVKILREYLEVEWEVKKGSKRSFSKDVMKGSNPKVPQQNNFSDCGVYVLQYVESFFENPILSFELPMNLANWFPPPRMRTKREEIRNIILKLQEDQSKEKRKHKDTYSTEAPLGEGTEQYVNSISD
# Chain of Caspase-3 (Homo sapiens) (P42574 28-227 limits assumed): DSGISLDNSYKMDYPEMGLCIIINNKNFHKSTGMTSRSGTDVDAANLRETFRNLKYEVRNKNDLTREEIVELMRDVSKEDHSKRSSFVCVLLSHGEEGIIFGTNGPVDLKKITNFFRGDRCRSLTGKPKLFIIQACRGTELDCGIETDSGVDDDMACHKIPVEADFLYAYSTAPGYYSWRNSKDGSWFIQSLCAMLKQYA
# Chain of Sentrin-specific protease 7 (Homo sapiens) (Q9BQF6 706-1050 limits assumed): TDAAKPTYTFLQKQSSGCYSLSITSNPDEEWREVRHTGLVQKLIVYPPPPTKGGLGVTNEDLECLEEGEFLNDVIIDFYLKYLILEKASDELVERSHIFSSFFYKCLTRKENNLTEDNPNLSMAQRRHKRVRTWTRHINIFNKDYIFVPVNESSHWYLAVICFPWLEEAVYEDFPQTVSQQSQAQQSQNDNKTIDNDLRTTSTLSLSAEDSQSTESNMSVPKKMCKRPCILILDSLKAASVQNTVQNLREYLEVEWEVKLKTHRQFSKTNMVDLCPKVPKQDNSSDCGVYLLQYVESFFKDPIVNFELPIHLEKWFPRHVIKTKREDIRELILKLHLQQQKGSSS
# Chain of Sentrin-specific protease 8 (Homo sapiens) (Q96LD8 whole entry, looked up): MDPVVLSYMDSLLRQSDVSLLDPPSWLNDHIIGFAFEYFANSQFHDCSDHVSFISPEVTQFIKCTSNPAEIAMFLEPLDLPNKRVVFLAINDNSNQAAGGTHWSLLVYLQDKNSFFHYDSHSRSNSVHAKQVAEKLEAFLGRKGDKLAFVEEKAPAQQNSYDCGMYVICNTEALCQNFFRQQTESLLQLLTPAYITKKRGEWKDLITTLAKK
# Chain of Tumor necrosis factor receptor superfamily member 10B (Homo sapiens) (O14763 whole entry, looked up): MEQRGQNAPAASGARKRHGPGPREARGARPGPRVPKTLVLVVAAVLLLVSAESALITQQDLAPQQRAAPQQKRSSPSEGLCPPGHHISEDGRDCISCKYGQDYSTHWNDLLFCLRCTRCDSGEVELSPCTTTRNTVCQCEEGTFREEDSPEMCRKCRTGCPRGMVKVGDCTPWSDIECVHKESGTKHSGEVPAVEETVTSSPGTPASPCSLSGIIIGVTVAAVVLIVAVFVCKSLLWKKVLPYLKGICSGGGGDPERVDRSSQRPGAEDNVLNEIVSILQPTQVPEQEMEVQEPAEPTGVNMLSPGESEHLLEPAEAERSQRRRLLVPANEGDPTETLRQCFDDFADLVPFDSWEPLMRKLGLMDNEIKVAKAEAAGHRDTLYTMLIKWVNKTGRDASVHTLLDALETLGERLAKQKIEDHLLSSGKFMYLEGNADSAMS
# Chain of PEG-3 (Q6IN02 whole entry, looked up): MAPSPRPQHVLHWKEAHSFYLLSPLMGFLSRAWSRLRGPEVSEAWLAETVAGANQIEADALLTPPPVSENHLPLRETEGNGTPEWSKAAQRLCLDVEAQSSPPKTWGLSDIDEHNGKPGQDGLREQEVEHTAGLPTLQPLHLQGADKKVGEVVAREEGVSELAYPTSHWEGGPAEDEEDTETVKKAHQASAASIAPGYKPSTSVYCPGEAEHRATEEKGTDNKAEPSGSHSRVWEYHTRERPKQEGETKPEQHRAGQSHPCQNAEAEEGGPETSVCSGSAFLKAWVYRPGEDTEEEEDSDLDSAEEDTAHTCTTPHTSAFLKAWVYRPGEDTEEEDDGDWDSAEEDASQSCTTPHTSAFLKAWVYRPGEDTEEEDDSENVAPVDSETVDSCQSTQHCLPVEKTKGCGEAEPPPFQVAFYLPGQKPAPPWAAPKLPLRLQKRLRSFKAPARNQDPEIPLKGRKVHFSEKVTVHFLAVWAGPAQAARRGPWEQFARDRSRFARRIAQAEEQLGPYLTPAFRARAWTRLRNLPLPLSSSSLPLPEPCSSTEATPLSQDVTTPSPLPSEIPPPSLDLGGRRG
# Chain of COP9 signalosome complex subunit 5 (Homo sapiens) (Q92905 whole entry, looked up, one chain of several): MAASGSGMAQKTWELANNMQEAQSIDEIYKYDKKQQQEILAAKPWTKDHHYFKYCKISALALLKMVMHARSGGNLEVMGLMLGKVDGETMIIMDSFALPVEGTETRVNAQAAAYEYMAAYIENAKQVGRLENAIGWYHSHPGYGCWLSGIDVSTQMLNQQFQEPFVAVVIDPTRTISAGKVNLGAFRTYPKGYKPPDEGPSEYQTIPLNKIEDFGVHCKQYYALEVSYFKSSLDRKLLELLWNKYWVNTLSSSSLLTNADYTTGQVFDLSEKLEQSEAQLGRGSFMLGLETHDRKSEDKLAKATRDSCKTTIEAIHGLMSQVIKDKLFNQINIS
# Chain of 72 kDa type IV collagenase (Homo sapiens) (P08253 whole entry, looked up): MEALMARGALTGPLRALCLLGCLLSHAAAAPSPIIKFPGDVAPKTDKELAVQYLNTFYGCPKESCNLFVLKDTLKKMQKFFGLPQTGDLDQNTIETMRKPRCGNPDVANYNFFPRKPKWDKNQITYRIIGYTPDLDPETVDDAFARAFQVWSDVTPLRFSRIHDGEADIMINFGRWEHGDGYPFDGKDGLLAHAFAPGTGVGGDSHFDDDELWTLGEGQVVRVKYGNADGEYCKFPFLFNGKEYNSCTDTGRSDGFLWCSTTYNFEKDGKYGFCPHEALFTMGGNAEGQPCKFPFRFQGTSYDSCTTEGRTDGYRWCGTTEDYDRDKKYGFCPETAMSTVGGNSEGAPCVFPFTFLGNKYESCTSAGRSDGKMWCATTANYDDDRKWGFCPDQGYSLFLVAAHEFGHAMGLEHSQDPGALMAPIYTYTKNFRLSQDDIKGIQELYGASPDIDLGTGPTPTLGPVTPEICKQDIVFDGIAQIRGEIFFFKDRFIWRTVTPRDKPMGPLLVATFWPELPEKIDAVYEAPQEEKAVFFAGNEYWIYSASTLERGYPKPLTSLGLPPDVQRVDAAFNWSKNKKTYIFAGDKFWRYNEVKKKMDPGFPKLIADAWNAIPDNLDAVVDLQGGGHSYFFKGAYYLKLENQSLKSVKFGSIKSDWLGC
# Chain of Prothrombin (Bos taurus) (P00735 whole entry, looked up): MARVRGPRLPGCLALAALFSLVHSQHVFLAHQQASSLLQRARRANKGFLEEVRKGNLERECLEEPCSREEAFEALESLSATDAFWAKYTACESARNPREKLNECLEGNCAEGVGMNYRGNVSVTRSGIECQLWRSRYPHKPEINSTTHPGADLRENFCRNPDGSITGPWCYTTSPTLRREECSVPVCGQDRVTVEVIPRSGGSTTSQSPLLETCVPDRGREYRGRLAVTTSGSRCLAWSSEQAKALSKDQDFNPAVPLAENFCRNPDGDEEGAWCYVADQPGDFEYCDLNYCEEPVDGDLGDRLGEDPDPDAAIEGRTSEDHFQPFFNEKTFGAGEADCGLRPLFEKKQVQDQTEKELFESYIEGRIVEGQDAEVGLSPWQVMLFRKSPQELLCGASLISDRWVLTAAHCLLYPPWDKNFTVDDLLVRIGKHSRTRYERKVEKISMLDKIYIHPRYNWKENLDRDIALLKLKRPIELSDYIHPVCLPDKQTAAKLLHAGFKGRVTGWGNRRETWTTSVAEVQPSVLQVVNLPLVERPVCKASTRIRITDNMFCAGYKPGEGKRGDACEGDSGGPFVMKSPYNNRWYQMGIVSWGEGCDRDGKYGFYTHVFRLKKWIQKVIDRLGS
# Chain of Protein Mdm4 (Homo sapiens) + E3 ubiquitin-protein ligase Mdm2 (Homo sapiens) (O15151 whole entry, looked up): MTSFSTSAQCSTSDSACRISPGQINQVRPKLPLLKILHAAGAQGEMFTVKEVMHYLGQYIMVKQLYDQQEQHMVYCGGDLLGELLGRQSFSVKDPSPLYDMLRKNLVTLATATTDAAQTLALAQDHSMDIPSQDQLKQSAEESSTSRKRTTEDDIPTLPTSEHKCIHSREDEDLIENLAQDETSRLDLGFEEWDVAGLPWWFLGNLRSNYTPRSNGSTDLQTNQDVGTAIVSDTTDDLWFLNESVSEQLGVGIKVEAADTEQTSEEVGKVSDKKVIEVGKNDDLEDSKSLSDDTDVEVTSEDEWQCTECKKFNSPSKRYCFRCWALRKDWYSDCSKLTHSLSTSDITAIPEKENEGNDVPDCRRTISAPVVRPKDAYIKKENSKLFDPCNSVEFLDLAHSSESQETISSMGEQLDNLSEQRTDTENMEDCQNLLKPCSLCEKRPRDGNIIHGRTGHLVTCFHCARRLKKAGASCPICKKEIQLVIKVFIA
# Chain of Protein Mdm4 (Homo sapiens) + E3 ubiquitin-protein ligase Mdm2 (Homo sapiens) (Q00987 whole entry, looked up): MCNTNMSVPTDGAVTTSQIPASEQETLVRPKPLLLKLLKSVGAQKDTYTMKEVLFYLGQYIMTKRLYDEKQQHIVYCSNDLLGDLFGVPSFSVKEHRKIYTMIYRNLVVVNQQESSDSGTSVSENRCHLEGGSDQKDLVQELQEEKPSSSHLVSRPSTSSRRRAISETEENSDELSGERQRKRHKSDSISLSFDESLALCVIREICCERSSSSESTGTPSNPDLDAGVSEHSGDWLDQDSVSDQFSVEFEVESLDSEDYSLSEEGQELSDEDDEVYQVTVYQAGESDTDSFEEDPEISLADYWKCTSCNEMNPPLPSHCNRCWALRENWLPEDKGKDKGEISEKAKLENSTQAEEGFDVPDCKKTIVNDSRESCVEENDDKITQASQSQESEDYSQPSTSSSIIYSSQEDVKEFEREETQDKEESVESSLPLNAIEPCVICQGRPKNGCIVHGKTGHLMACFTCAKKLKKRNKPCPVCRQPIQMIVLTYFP
smiles,measurement,setting,value
Cc1cc(=O)oc2cc(OCC3CC(c4ccccc4Cl)=NO3)ccc12 (stereo not drawn),inhibition,[1],54.6% (active)
CC(C)Sc1ncnc2c1cnn2-c1ccccc1,inhibition,[1],-138% (inactive)
c1cnc(N2CCN(c3ccc4ccccc4n3)CC2)nc1,inhibition,[1],-107% (inactive)
Cn1nccc1C(=O)NC1CCCc2c1cnn2-c1ccccc1F (stereo not drawn),inhibition,[1],68.1% (active)
CCC(C)Cn1c(O)cc2nn(-c3nc4ccccc4s3)c(=O)c-2c1C (stereo not drawn),cytotoxicity,[2],53.8% (active)
same,inhibition,[3],94.5% (active)
same,inhibition,[4],102% (active)
same,inhibition,[5],16% (active)
same,inhibition,[6],-1.66% (inactive)
same,inhibition,[7],99%
same,inhibition,[8],101%
same,inhibition,[9],72.9%
same,inhibition,[10],68.7%
O=C(CCNC(=O)c1ccc(Br)cc1)Nc1cccc(S(=O)(=O)N2CCCCC2)c1,inhibition,[1],0.65% (inactive)
COc1ccc(C(=O)Nc2ccccc2C(=O)N/N=C/c2ccc(O)c(OC)c2)cc1,cytotoxicity,[2],96.5% (active)
same,inhibition,[11],97.3% (active)
same,inhibition,[12],98.5% (active)
same,inhibition,[13],102% (active)
same,inhibition,[14],98.4% (active)
same,inhibition,[15],83.7% (active)
COc1cc(SC)ccc1C(=O)Nc1cc(C)ccn1,cytotoxicity,[2],53.4% (active)
same,inhibition,[11],39.8% (inactive)
same,inhibition,[12],40.9% (inactive)
same,inhibition,[13],78.8% (active)
same,inhibition,[14],43.8% (inactive)
same,inhibition,[15],51% (active)
O=c1oc(/C=C/c2ccccc2)nc2ccccc12,cytotoxicity,[2],57.5% (active)
same,activity,[16],76.2%
same,activity,[17],79.7%
Cn1c(=NC(=O)c2cnccn2)sc2ccccc21,cytotoxicity,[2],50.8% (active)
same,activity,[16],57.3%
same,activity,[17],53.5%
Cc1ccc(-c2nc3ccccc3[nH]2)cc1N,cytotoxicity,[2],49.3% (inactive)
same,inhibition,[11],91.6% (active)
same,inhibition,[12],92% (active)
same,inhibition,[13],102% (active)
same,inhibition,[14],96.7% (active)
same,inhibition,[15],92.3% (active)
Cc1ccccc1Nc1nc(N)nc(CSc2ccccc2)n1,inhibition,[1],-82.8% (inactive)
COc1ccc(-c2cn3ccc(C)cc3n2)cc1,cytotoxicity,[2],89.4% (active)
same,inhibition,[11],-5.4% (inactive)
same,inhibition,[12],88.1% (active)
same,inhibition,[13],99.5% (active)
same,inhibition,[14],95.2% (active)
same,inhibition,[15],91.2% (active)
same,activity,[16],82.7%
same,activity,[17],81.1%
O=C(CSC(=S)N1CCCCC1)c1c(F)cccc1F,inhibition,[1],-113% (inactive)
Cn1c(-c2ccco2)nc2cc3ccccc3cc21,cytotoxicity,[2],89.1% (active)
same,inhibition,[11],3.5% (inactive)
same,inhibition,[12],99.6% (active)
same,inhibition,[13],103% (active)
same,inhibition,[14],98.1% (active)
same,inhibition,[15],98.1% (active)
O=C(NCCC1CCCCN1S(=O)(=O)c1cccs1)C(=O)Nc1ccc(F)cc1F (stereo not drawn),inhibition,[1],-3.5% (inactive)
O=C(NCc1ccc2c(c1)OCO2)c1cc([N+](=O)[O-])ccc1N1CCOCC1,inhibition,[1],38.1% (inactive)
Cc1ccc(-c2cc(C(=O)N/N=C/C=C/c3ccco3)c3ccccc3n2)cc1C,cytotoxicity,[2],56.4% (active)
same,activity,[16],59.7%
same,activity,[17],70.4%
CC(=O)c1sc(NC(=O)c2ccc(C)cc2)nc1C,cytotoxicity,[2],52.3% (active)
same,inhibition,[11],-24.9% (inactive)
same,inhibition,[12],-17.1% (inactive)
same,inhibition,[13],3.1% (inactive)
same,inhibition,[14],6% (inactive)
same,inhibition,[15],-5.6% (inactive)
same,activity,[16],68.5%
same,activity,[17],68.1%
O=C(/C=C/c1ccc(Cl)c([N+](=O)[O-])c1)c1ccc(O)cc1,cytotoxicity,[2],4.1% (inactive)
same,inhibition,[18],103% (active)
same,inhibition,[3],98.9% (active)
same,inhibition,[19],-37.9% (inactive)
same,inhibition,[20],20.2% (inactive)
same,inhibition,[21],105% (active)
same,inhibition,[7],102%
same,inhibition,[8],99.1%
same,inhibition,[9],99.1%
same,inhibition,[10],98.7%
Clc1ccc2nc(-c3ccccc3)nc(C(Cl)Cl)c2c1,cytotoxicity,[2],76.5% (active)
same,inhibition,[20],-30.4% (inactive)
same,inhibition,[21],104% (active)
Cc1nc2cc(NC(=O)Nc3cccc(F)c3)ccc2n1C,cytotoxicity,[2],51.2% (active)
same,activity,[16],72.3%
same,activity,[17],65.2%
O=C(Nc1ccccc1Cl)/C(Cl)=C(\Cl)S(=O)c1ccccc1 (stereo not drawn),inhibition,[1],59.8% (active)
O=C(Oc1ccc(-c2nc(-c3ccccn3)no2)cc1)c1ccccc1,cytotoxicity,[2],44.9% (inactive)
same,inhibition,[11],4.5% (inactive)
same,inhibition,[12],23.1% (inactive)
same,inhibition,[13],2.6% (inactive)
same,inhibition,[14],14.5% (inactive)
same,inhibition,[15],2.6% (inactive)
Cc1c(/C=N\NC(=O)c2cc3ccccc3o2)c2ccccc2n1C,inhibition,[1],-0.3% (inactive)
Cc1ccc(-c2cn3cc(C)ccc3n2)cc1,cytotoxicity,[2],85.8% (active)
same,inhibition,[11],54.3% (active)
same,inhibition,[12],91.7% (active)
same,inhibition,[13],101% (active)
same,inhibition,[14],95% (active)
same,inhibition,[15],39.4% (inactive)
same,inhibition,[22],29% (active)
same,inhibition,[3],82% (active)
same,inhibition,[7],96.6%
same,inhibition,[8],96.4%
same,inhibition,[9],98.1%
same,inhibition,[10],96.8%
